According to PubChem BioAssay (EPA / NIEHS):
Calls of active or inactive are those of the source. Rule for the calls: active = hit-call score of the fitted dose curve at least 0.9, where 1 is the maximum; inactive = score below 0.9.

What was measured:
Conditions in all cases: mRNA level, 48 h; actives raise or lower the signal
[1] = read-out: Bcl-2 (BAX) gene, BAX (gene 581); assay: LTEA_HepaRG_BAX: Life Technologies and Expression Analysis (LTEA) Assay for Bcl-2 (BAX) gene using HepaRG (AID 2283470)
In short: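 Cells were thawed, plated for 48 h, moved to serum-free induction medium and dosed for 48 h (highest concentration 100 uM, half-log steps, 0.5% DMSO). Total RNA was then analysed for BAX expression by qRT-PCR.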

[2] = read-out: adenosine kinase (ADK) gene, ADK (gene 132); assay: LTEA_HepaRG_ADK: Life Technologies and Expression Analysis (LTEA) Assay for adenosine kinase (ADK) gene using HepaRG (AID 2283471)
In short: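 Read-out is ADK transcript level measured by qRT-PCR and normalised to three housekeeping genes. Cells are human HepaRG, dosed for 48 h at up to 100 uM in 0.5% DMSO. Gain or loss of signal is fitted against DMSO controls.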

[3] = read-out: Alpha-fetoprotein (AFP) gene, AFP (gene 174); assay: LTEA_HepaRG_AFP: Life Technologies and Expression Analysis (LTEA) Assay for Alpha-fetoprotein (AFP) gene using HepaRG (AID 2283472)
In short: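 Chemicals were tested on differentiated HepaRG cells for 48 hours at eight concentrations up to 100 uM, with 0.5% DMSO as vehicle. AFP expression was then quantified by qRT-PCR and analyzed for gain or loss relative to DMSO.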

BCL2L11 (gene 10018) = assay: LTEA_HepaRG_BCL2L11: Life Technologies and Expression Analysis (LTEA) Assay for Bcl-2 (BCL2L11) gene using HepaRG (AID 2283473)
In short: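 BCL2L11 transcript levels are measured by Fluidigm qRT-PCR, normalized to three housekeeping genes. HepaRG cultures were plated 48 h, then treated 48 h with test chemical (top 100 uM, half-log, 0.5% DMSO vehicle); curves were fitted bidirectionally against DMSO.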

[4] = read-out: Apolipoprotein A-V (APOA5) gene, APOA5 (gene 116519); assay: LTEA_HepaRG_APOA5: Life Technologies and Expression Analysis (LTEA) Assay for Apolipoprotein A-V (APOA5) gene using HepaRG (AID 2283474)
In short: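 APOA5 transcript levels were quantified by qRT-PCR, normalized to three housekeeping genes, after 48 h chemical treatment of HepaRG cells (8 points, 100 uM maximum, half-log steps, 0.5% DMSO). Curves fitted in both directions against vehicle.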

[5] = read-out: Apoptosis regulator Bcl-2 (Homo sapiens) (UniProt P10415); assay: LTEA_HepaRG_BCL2: Life Technologies and Expression Analysis (LTEA) Assay for Bcl-2 gene using HepaRG (AID 2283475)
In short: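 Plated human HepaRG cells are exposed to test chemicals for 48 h across eight concentrations from 100 uM downward in half-log steps (0.5% DMSO). BCL2 expression is then measured by qRT-PCR with housekeeping normalisation and fitted bidirectionally against vehicle.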

[6] = read-out: Bcl-2 (BID) gene, BID (gene 637); assay: LTEA_HepaRG_BID: Life Technologies and Expression Analysis (LTEA) Assay for Bcl-2 (BID) gene using HepaRG (AID 2283476)
In short: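 Cells are plated, cultured 48 h, switched to serum-free induction medium, then dosed 48 h (100 uM top, half-log steps, 0.5% DMSO). RNA is isolated and BID expression read by qRT-PCR.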

Caspase-3 (Homo sapiens) = Caspase-3 (Homo sapiens) (UniProt P42574); assay: LTEA_HepaRG_CASP3: Life Technologies and Expression Analysis (LTEA) Assay for cysteine-aspartic acid protease (CASP3) using HepaRG (AID 2283477)
Sequence of Caspase-3 (Homo sapiens) (P42574 whole entry, looked up): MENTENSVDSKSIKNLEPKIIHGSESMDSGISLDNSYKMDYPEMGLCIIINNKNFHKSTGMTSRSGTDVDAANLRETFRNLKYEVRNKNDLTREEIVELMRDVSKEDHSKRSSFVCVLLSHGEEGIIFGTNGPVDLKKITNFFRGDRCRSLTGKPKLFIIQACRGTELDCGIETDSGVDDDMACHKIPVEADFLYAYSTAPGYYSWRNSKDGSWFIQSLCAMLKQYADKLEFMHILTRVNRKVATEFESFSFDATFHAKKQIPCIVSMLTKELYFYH
In short: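 Expression of CASP3 was quantified by TaqMan qRT-PCR against three housekeeping genes (ACTB, GAPDH, POLR2A), bidirectionally versus 0.5% DMSO. HepaRG cultures received compounds in duplicate, top 100 uM with half-log steps, for 48 h in serum-free induction medium.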

[7] = read-out: Cytochrome P450 (CYP24A1), CYP24A1 (gene 1591); assay: LTEA_HepaRG_CYP24A1: Life Technologies and Expression Analysis (LTEA) Assay for Cytochrome P450 (CYP24A1) using HepaRG (AID 2283478)
In short: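 mRNA of CYP24A1 quantified by TaqMan qRT-PCR (ACTB/GAPDH/POLR2A normalization) after 48 h chemical exposure of HepaRG cells, top concentration 100 uM, half-log steps, 0.5% DMSO vehicle, duplicates. Curves fitted bidirectionally against DMSO baseline.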

[8] = read-out: Cytochrome P450 (CYP1A2), CYP1A2 (gene 1544); assay: LTEA_HepaRG_CYP1A2: Life Technologies and Expression Analysis (LTEA) Assay for Cytochrome P450 (CYP1A2) using HepaRG (AID 2283479)
In short: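 CYP1A2 transcript measured by TaqMan qRT-PCR against three housekeeping genes after 48-hour chemical exposure of HepaRG cells. Eight-point half-log series topping at 100 uM in 0.5% DMSO, duplicates; gain or loss fitted relative to vehicle.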

[9] = read-out: cysteine-aspartic acid protease (CASP8), CASP8 (gene 841); assay: LTEA_HepaRG_CASP8: Life Technologies and Expression Analysis (LTEA) Assay for cysteine-aspartic acid protease (CASP8) using HepaRG (AID 2283480)
In short: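 qRT-PCR readout of CASP8 mRNA, normalized to three housekeeping genes, after 48 h chemical exposure of HepaRG cells; 8-point half-log series, top 100 uM, 0.5% DMSO vehicle. Bidirectional curve fitting against DMSO baseline.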

[10] = read-out: Cytochrome P450 (CYP2B6), CYP2B6 (gene 1555); assay: LTEA_HepaRG_CYP2B6: Life Technologies and Expression Analysis (LTEA) Assay for Cytochrome P450 (CYP2B6) using HepaRG (AID 2283481)
In short: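 CYP2B6 transcript level quantified by qRT-PCR against three housekeeping genes, fitted bidirectionally relative to DMSO. HepaRG cultures received chemicals for 48 h, 8-point half-log series from 100 uM in 0.5% DMSO, duplicate wells, serum-free induction medium.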

[11] = read-out: Cytochrome P450 2C19 (Homo sapiens) (UniProt P33261); assay: LTEA_HepaRG_CYP2C19: Life Technologies and Expression Analysis (LTEA) Assay for CYP2C19 using HepaRG (AID 2283482)
In short: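 CYP2C19 transcript levels by qRT-PCR, normalized to three housekeeping genes, in HepaRG cells after 48 h chemical exposure. Eight-point half-log series topping at 100 uM, 0.5% DMSO vehicle. Increases and decreases both fitted against DMSO.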

CYP2C8 (gene 1558) = assay: LTEA_HepaRG_CYP2C8: Life Technologies and Expression Analysis (LTEA) Assay for CYP2C8 using HepaRG (AID 2283483)
In short: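 HepaRG (human liver line), 48 h chemical exposure, 8-pt half-log series from 100 uM, 0.5% DMSO vehicle. Readout: CYP2C8 transcript by qRT-PCR, housekeeping-normalized. Bidirectional fit vs DMSO baseline.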

CYP2C9 (gene 1559) = assay: LTEA_HepaRG_CYP2C9: Life Technologies and Expression Analysis (LTEA) Assay for CYP2C9 using HepaRG (AID 2283484)
In short: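 HepaRG, 48 h dosing, 8-pt half-log series, top 100 uM, 0.5% DMSO vehicle. Read-out: CYP2C9 transcript by TaqMan qRT-PCR, housekeeping-normalized (ACTB/GAPDH/POLR2A). Gain or loss fitted vs DMSO baseline.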

CYP2E1 (gene 1571) = assay: LTEA_HepaRG_CYP2E1: Life Technologies and Expression Analysis (LTEA) Assay for CYP2E1 using HepaRG (AID 2283485)
In short: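 Readout is qRT-PCR of CYP2E1 mRNA, normalized to three housekeeping genes and fitted bidirectionally against 0.5% DMSO. HepaRG cells were dosed 48 h at eight concentrations, highest 100 uM with half-log dilutions.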

CYP4A11 (gene 1579) = assay: LTEA_HepaRG_CYP4A11: Life Technologies and Expression Analysis (LTEA) Assay for CYP4A11 using HepaRG (AID 2283486)
In short: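 Readout is CYP4A11 transcript level by qRT-PCR, normalized to three housekeeping genes and fitted bidirectionally against 0.5% DMSO. Human HepaRG cells were treated 48 h, in duplicate, with an 8-point half-log series topping at 100 uM.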

[12] = read-out: Cytochrome P450 3A4 (Homo sapiens) (UniProt P08684); assay: LTEA_HepaRG_CYP3A4: Life Technologies and Expression Analysis (LTEA) Assay for CYP3A4 using HepaRG (AID 2283487)
In short: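 HepaRG, 48 h exposure, 8-pt CRC from 100 uM (half-log), 0.5% DMSO, duplicates; serum-free induction medium. Readout: CYP3A4 mRNA, qRT-PCR, ACTB/GAPDH/POLR2A normalization. Bidirectional fit vs DMSO.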

[13] = read-out: DNA damage-inducible transcript 3 (DDIT3), DDIT3 (gene 1649); assay: LTEA_HepaRG_DDIT3: Life Technologies and Expression Analysis (LTEA) Assay for DNA damage-inducible transcript 3 (DDIT3) using HepaRG (AID 2283488)
In short: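 Cells are human HepaRG liver cells treated for 48 h with eight half-log concentrations up to 100 uM in 0.5% DMSO. Transcript levels come from qRT-PCR normalized to three housekeeping genes, with activity fitted in both directions relative to vehicle.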

[14] = read-out: Pro-epidermal growth factor (Homo sapiens) (UniProt P01133); assay: LTEA_HepaRG_EGF: Life Technologies and Expression Analysis (LTEA) Assay for Epidermal growth factor (EGF) using HepaRG (AID 2283489)
In short: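 EGF transcript measured by Fluidigm TaqMan qRT-PCR with three housekeeping genes for normalization, 48 h after dosing HepaRG cultures in duplicate (top 100 uM, half-log steps, 0.5% DMSO vehicle). Gain or loss relative to DMSO fitted.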

Measured: outcome

Sequence of Cytochrome P450 3A4 (Homo sapiens) (P08684 whole entry, looked up): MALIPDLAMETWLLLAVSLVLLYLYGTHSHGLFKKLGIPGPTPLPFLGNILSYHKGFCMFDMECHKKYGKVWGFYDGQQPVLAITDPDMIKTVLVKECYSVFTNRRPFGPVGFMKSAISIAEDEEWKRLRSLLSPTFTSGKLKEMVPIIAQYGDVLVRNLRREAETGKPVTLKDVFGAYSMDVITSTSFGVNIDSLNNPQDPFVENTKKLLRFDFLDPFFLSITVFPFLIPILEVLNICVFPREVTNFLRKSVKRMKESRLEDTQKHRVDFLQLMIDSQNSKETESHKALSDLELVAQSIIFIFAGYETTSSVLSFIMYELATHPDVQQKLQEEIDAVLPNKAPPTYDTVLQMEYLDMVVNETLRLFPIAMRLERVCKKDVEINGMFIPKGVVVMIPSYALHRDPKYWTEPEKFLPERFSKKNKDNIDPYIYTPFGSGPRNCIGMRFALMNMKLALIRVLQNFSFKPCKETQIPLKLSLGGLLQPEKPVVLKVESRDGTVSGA
Sequence of Cytochrome P450 2C19 (Homo sapiens) (P33261 whole entry, looked up): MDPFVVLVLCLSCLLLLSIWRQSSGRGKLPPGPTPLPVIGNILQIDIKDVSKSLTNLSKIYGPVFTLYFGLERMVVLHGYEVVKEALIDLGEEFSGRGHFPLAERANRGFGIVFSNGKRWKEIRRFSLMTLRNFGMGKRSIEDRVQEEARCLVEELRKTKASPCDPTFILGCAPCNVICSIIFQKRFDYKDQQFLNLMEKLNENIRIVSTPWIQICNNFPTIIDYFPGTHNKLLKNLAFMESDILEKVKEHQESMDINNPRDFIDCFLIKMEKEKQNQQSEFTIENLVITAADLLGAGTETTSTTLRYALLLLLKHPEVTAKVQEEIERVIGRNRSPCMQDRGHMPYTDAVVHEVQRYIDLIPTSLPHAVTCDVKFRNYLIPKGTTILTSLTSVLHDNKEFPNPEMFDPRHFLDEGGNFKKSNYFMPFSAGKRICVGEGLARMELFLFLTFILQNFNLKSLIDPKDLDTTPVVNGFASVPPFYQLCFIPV
Sequence of Apoptosis regulator Bcl-2 (Homo sapiens) (P10415 whole entry, looked up): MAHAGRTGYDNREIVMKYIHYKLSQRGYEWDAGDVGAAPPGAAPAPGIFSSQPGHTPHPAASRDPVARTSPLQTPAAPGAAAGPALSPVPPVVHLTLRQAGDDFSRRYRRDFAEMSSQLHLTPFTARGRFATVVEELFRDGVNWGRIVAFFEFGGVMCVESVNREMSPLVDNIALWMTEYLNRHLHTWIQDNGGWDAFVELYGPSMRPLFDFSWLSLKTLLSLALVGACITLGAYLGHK

CS(=O)(=O)OCCCCOS(C)(=O)=O
inactive: all assays above
